From PubChem BioAssay (NCI)
About 83,000 compounds went through this panel and 20% of them were active in at least one assay; those are over-represented in the sample as a whole.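 Step 1: grow cells in 96-well plates. Step 2: add test compound at a single concentration. Step 3: incubate 48 h. Step 4: record percent growth.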 Unmarked numbers belong to inactive results. The source made the active and inactive calls.

test system: CCRF-CEM leukemia; experiment: NCI-60 one-dose screen, 48 h (100 = growth as untreated, 0 = no growth, -100 = all killed); conditions: 10 µM unless noted
Protocol: Growth inhibition of the CCRF-CEM human tumor cell line is measured as a screen for anti-cancer activity. Cells are grown in 96 well plates and exposed to the test compound for 48 hours. Compounds are tested at a single concentration, which is 10^-5 M for most compounds. The reported endpoint is percent growth (GI% or GIPRCNT), where numbers from 0 - 100% represent growth inhibition, and numbers from -100% - 0 represent cell death. For example, a value of 40 represents 60% growth inhibition. A value of 0 means no net growth occurred over the course of the experiment. A value of -40 indicates 40% of cells at the beginning of the experiment died by the end of the experiment. A value of -100 means all cells are dead at the end of the experiment.
NCI-60 Human Tumor Cell Lines Screen was performed using the standard one-dose NCI protocol, which is described in more detail at https://dtp.cancer.gov/discovery_development/nci-60/default.htm.
Compounds with GIPRCNT values below 10 were considered active. Activity score was based on GIPRCNT using the following formula: […]
Score is 0 for GIPRCNT values of 100 or above, 50 for GIPRCNT values of 0, and 100 for GIPRCNT values of -100.

Q: With CNC=O as the molecule, how does the growth read?
A: Its growth is 103%.

Q: Which growth does the source give for COc1cc(-c2ncn(/C=C\c3nnco3)n2)cc(C(F)(F)F)c1 here?
A: The growth was 13.6%.

Q: For CC/C=C/[C@@H]1C=C[C@@H]2CCC[C@H]2[C@@H]1CC[C@H](O)[C@H](C)N, which growth is on record?
A: The growth was -44% (active).

Q: How did the growth turn out when O=C(Nc1ccc(N2CCCCC2)c(Cl)c1)c1ccc(Br)o1 was run?
A: The growth was 74.9%.

Q: With C=CCOc1cccc(/C=C2\SC(=Nc3ccc(O)cc3)NC2=O)c1 as the molecule, how does the growth read?
A: The growth was 4.85% (active).

Q: For O=C(CCCCCCCn1cc(-c2cccnc2)nn1)Nc1ccccc1-c1ccccc1, which growth is on record?
A: The growth was 59.9%.

Q: With NC(N)=N/N=C/c1ccc(Br)cc1 as the molecule, how does the growth read?
A: Its growth is 32.6%.

Q: With COc1ccc(/C(C)=C(\c2ccc(Cl)cc2)c2ccc(OCCN3CCCC3)cc2)cc1F as the molecule, how does the growth read?
A: The growth was 31.2%.

Q: Which growth does the source give for COc1ccc(C2CC(c3ccccc3)=NN2c2nc(C)c(C(C)=O)s2)cc1 (stereo not given) here?
A: Its growth is 96.3%.

Q: For CCOC(=O)c1cnn2c(-c3ccc(Cl)cc3)nc(NCc3ccccc3)nc12, which growth is on record?
A: Its growth is 66.9%.

Q: For COc1cc2c(c(OC)c1OC)C(=O)/C(=C/c1cc(C)c(O)c(C)c1)S2, which growth is on record?
A: Its growth is 25%.

Q: For Nc1ccc(S(=O)(=O)Nc2ccsc2-c2nc(-c3ccccc3)no2)cc1, which growth is on record?
A: The growth was 53.2%.

Q: With COc1ccc(C2CC(c3cnccn3)=NN2)cc1OC (stereo not given) as the molecule, how does the growth read?
A: The growth was 75.2%.

Q: With N[C@@H]1CCC[C@H]1NCCCCN1C(=O)c2cccc3cccc(c23)C1=O as the molecule, how does the growth read?
A: Its growth is 98.4%.

Q: With O=[N+]([O-])c1ccc(-c2cc3c(Nc4ccc(Sc5nc6ccccc6s5)c(Cl)c4)ncnc3s2)cc1 as the molecule, how does the growth read?
A: The growth was 34.6%.

Q: Which growth does the source give for C/C(=N\NC(=O)Cn1c(-c2ccc(S(C)(=O)=O)cc2)nc2cc(Cl)ccc21)c1ccc(Cl)cc1 here?
A: The growth was 76.2%.

Q: Which growth does the source give for C(=C\c1nc2ccccc2[nH]1)/c1nc2ccccc2[nH]1 here?
A: The growth was 93.5%.

Q: With Cn1ccnc1C(=O)/C=C/c1ccc(C(=O)Nc2ccc(S(F)(F)(F)(F)F)cc2)cc1 as the molecule, how does the growth read?
A: The growth was 3.4% (active).

Q: For CCOC(=O)C1=C(C)NC(SCc2nnc(-c3ccc(Cl)cc3)o2)=NC1c1ccc(Cl)cc1Cl (stereo not given), which growth is on record?
A: The growth was 27.4%.

Q: CCCCCCNCc1cc(C(C)(C)C)cc(CNCCCCCC)c1O was tested. Which growth did it give?
A: Its growth is -10.4% (active).

Q: How did the growth turn out when O=C1CSC(c2ccccc2Cl)N1c1nnc(Cn2cnnc2)o1 (stereo not given) was run?
A: Its growth is 43.4%.

Q: For COc1ccc(/C=C2\COc3ccc(O)cc3C2=O)cc1OC, which growth is on record?
A: The growth was 3.05% (active).

Q: For CCN(CC)CC(=O)Nc1cccc(C(=O)OC(C)C)c1, which growth is on record?
A: The growth was 86.6%.

Q: With COc1ccc2c(c1)/C(=C\c1sc(=S)[nH]c1O)C(C(=O)O)=N2 as the molecule, how does the growth read?
A: Its growth is 95.7%.

Q: Which growth does the source give for Nc1ccc(-c2cc3c(Nc4ccc(OCc5cccc(F)c5)c(Cl)c4)ncnc3s2)cc1 here?
A: The growth was 24%.

Q: Which growth does the source give for CS(=O)(=O)c1ccc(-c2[nH]c3ccc(F)cc3c2/C=N/NC(N)=S)cc1 here?
A: The growth was 2.97% (active).

Q: Which growth does the source give for O=C(/C=C/C12c3ccccc3C(c3ccccc31)C1C(=O)N(c3ccc(Cl)cc3)C(=O)C12)c1ccccn1 (stereo not given) here?
A: Its growth is 13.1%.

Q: How did the growth turn out when CC(C)(C)c1ccc(C(=O)Nc2sc3c(c2C(N)=O)CCC(=O)C3)cc1 was run?
A: The growth was 1.49% (active).

Q: How did the growth turn out when CN(C)CCC(O)(Cc1ccccc1)c1ccccc1 (stereo not given) was run?
A: Its growth is 112%.

Q: For CC(C)n1nc(C#Cc2cccc3cc(-c4cccc(C(F)(F)F)c4)ncc23)c2c(N)ncnc21, which growth is on record?
A: Its growth is 39.5%.

Q: COc1cc(C(=O)/C=C/c2c(C(F)(F)F)nc3ccccn23)cc(OC)c1OC was tested. Which growth did it give?
A: Its growth is 5.58% (active).

Q: How did the growth turn out when CC(C)n1nc(C#Cc2cccc(NC(=O)c3cccc(C(F)(F)F)c3)c2)c2c(N)ncnc21 was run?
A: Its growth is 11.8%.

Q: How did the growth turn out when NC(N)=N/N=C(/c1ccccc1)c1ccc(N)cc1 was run?
A: The growth was 124%.

Q: Which growth does the source give for N#Cc1c(NC(=O)c2ccc(Br)cc2)sc2c1CCCC2 here?
A: The growth was 20.4%.

Q: Which growth does the source give for CC(C)OCCCNCC(=O)Nc1ccc(S(=O)(=O)c2ccc(NC(=O)CNCCCOC(C)C)cc2)cc1 here?
A: The growth was 85.1%.

Q: How did the growth turn out when COc1cc(NC(=O)c2cccc(-c3cc(=O)c4c(O)c(OC)c(OC)cc4o3)c2)cc(OC)c1OC was run?
A: Its growth is 58.1%.

Q: For c1ccc(-c2oc3ccccc3c2-c2ccccc2)cc1, which growth is on record?
A: Its growth is 86.1%.

Q: Which growth does the source give for COc1ccc(Cn2cnc3cc(C(=O)Nc4cccc5ccccc45)ccc32)c(OC)c1 here?
A: Its growth is 12.6% [30 µM].

Q: How did the growth turn out when COc1cc(CNC(=O)/C=C/C=C/c2ccc3c(c2)OCO3)ccc1OCc1cn(-c2ccc(Cl)c(Cl)c2)nn1 was run?
A: The growth was 57.7%.

Q: Which growth does the source give for CCOc1cccnc1/C=N/NC(N)=S here?
A: Its growth is 17.4%.
